The supplement of paper PMC7411054
Where a name gives a salt, the structure may show the parent alone. A number with no mark means an inactive call.

What follows are compounds tested on A549-GM130-SQSTM1 (assay: phenotypically active (imaging signature differs from DMSO and reproducible) at any of 0.3-9 uM (binary (1 = active, 0 = inactive)); higher = active). Details: treatment time: 24 h.
In short: (§1)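 After 24 h at 0.3, 1, 3 or 9 µM, with four wells per treatment, fifteen gene-edited A549, HepG2 and WPMY1 reporter lines carrying BFP, GFP and RFP/FusionRed were imaged live. Each well's live-cell features were expressed relative to solvent control wells. Deviation required ≥3 of 4 wells past the 95th percentile of control Euclidean distances, and reproducibility a median replicate Pearson correlation over the 95th percentile of non-replicates. Phenotypic activity rested on both.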

Row | Structure (SMILES) | phenotypically active
1 | CC/C(=C(\CC)c1ccc(O)c(CN(CC)CC)c1)c1ccc(O)c(CN(CC)CC)c1 | 1 (active)
2 | CNCCC(Oc1ccc(C(F)(F)F)cc1)c1ccccc1 (stereo not drawn) [fluoxetine] | 1 (active)
3 | Cn1cc(C2=C(c3ccc(Cl)cc3Cl)C(=O)NC2=O)c2ccccc21 | 1 (active)
4 | CC(C)COCC(CN(Cc1ccccc1)c1ccccc1)N1CCCC1 (stereo not drawn) [bepridil] | 1 (active)
5 | COc1cc(OC)c2cc(-c3ccncc3)cnc2c1 [DMPQ dihydrochloride] | 1 (active)
6 | O=C(NOCC1CC1)c1ccc(F)c(F)c1Nc1ccc(I)cc1Cl | 1 (active)
7 | Cn1cc(CCn2cnc(-c3cnn(C)c3)c2-c2ccc(C#N)cc2)cn1 | 1 (active)
8 | COc1ccc(CCNCc2ccc(OCc3ccc(Cl)nc3)c(OC)c2)cc1OC [SBE 13 hydrochloride] | 1 (active)
9 | O=C(O)Cc1cccc(OCCCN(Cc2cccc(C(F)(F)F)c2Cl)CC(c2ccccc2)c2ccccc2)c1 [GW 3965 hydrochloride] | 0
10 | N#C/C(=C(/N)Sc1ccc(N)cc1)c1ccccc1C(F)(F)F | 1 (active)
11 | CCOP(=O)(OCC)C(=Cc1cc(C(C)(C)C)c(O)c(C(C)(C)C)c1)P(=O)(OCC)OCC | 1 (active)
12 | O=C([C@H](Cc1cccc(C(F)(F)F)c1)NS(=O)(=O)c1cc(F)c2c(c1)CCNC2)N1CCCC1 [(S)-PFI 2 hydrochloride] | 1 (active)
13 | Cc1noc(C)c1Cn1cc(C#N)c2cc(Oc3ccc(NC(=O)[C@@H]4CCCN4)cc3)ccc21 | 1 (active)
14 | CCCS(=O)(=O)Nc1ccc(F)c(C(=O)c2c[nH]c3ncc(Cl)cc23)c1F | 1 (active)
15 | COc1c(C=O)c(O)cc2c1C(=O)c1ccccc1C2=O [Damnacanthal] | 1 (active)
16 | COc1ccc(CNC(=O)Nc2ncc([N+](=O)[O-])s2)cc1 | 1 (active)
17 | CC(C)(C)c1ccc2cc(C#N)c(C#N)cc2c1 | 1 (active)
18 | C[C@H]1Oc2cc(cnc2N)-c2c(nn(C)c2C#N)CN(C)C(=O)c2ccc(F)cc21 | 1 (active)
19 | CC(C)OC(=O)c1cc2c(OCC(O)CNC(C)(C)C)cccc2[nH]1 (stereo not drawn) | 1 (active)
20 | COc1ccccc1OCCNCC(O)COc1cccc2[nH]c3ccccc3c12 (stereo not drawn) [Carvedilol] | 1 (active)

Row | Structure (SMILES) | phenotypically active
21 | CCCCOc1cc(C(=O)NCCN(CC)CC)c2ccccc2n1 [cinchocaine] | 1 (active)
22 | O=S(=O)(c1cccc2cnccc12)N1CCCNCC1 [fasudil] | 1 (active)
23 | Clc1ccccc1C(c1ccccc1)(c1ccccc1)n1ccnc1 [Clotrimazole] | 1 (active)
24 | CSc1ccc2c(c1)N(CCC1CCCCN1C)c1ccccc1S2 (stereo not drawn) [thioridazine] | 1 (active)
25 | CCCNCC(O)COc1ccccc1C(=O)CCc1ccccc1 (stereo not drawn) [propafenone] | 1 (active)
26 | O=C(O)[C@@H]1[C@H]2C[C@H]3c4[nH]c5ccccc5c4CCN3C[C@@H]2CC[C@@H]1O [Yohimbinic acid monohydrate] | 1 (active)
27 | COc1cc(N2CCC(N)CC2)ccc1Nc1ncc(Cl)c(-c2c[nH]c3ccccc23)n1 | 1 (active)
28 | COc1cc2ncnc(Nc3ccc(Cl)cc3F)c2cc1OC | 1 (active)
29 | Cc1noc(C)c1-c1ccc2c(c1)nc(CCc1ccc(OCCCN(C)C)cc1)n2CCN1CCOCC1 | 1 (active)
30 | Cc1ccc(NC(=O)c2cccc(N(C)C)c2)cc1NC(=O)c1ccc(O)cc1 | 1 (active)
31 | Cc1cc(Nc2ccc(NC(=O)c3ccc(Nc4ccnc5ccccc45)cc3)cc2)nc(N)n1 | 1 (active)
32 | Cc1ccc(NC2=CC(=O)c3sc(C)nc3C2=O)cc1 [Ryuvidine] | 1 (active)
33 | C[C@]1(O)C[C@@H](c2nc(-c3ccc4ccc(-c5ccccc5)nc4c3)c3c(N)nccn32)C1 [linsitinib] | 1 (active)
34 | COc1cc2c(cc1OCCCN1CCCC1)N=C(N)C21CCC1 | 1 (active)
35 | O=C(O)C[C@H](O)C[C@H](O)/C=C/c1c(C2CC2)nc2ccccc2c1-c1ccc(F)cc1 [Pitavastatin calcium] | 1 (active)
36 | CC#CC(=O)N1CCC[C@H]1c1nc(-c2ccc(C(=O)Nc3ccccn3)cc2)c2c(N)nccn12 [acalabrutinib] | 1 (active)
37 | NC(=O)c1cccc(-c2cc(Nc3ccc(OC(F)(F)F)cc3)ncn2)c1 | 1 (active)
38 | CN1[C@@H]2CC[C@H]1C[C@@H](OC(c1ccccc1)c1ccccc1)C2 [benztropine] | 1 (active)
39 | NS(=O)(=O)c1nn2cc(-c3ccccc3)nc2s1 | 1 (active)

The compounds below were run on A549-TP53BP1-CLTA in the same assay as above. Details: treatment time: 24 h.
In short: as §1

Row | Structure (SMILES) | phenotypically active
40 | CC/C(=C(\CC)c1ccc(O)c(CN(CC)CC)c1)c1ccc(O)c(CN(CC)CC)c1 | 1 (active)
41 | CNCCC(Oc1ccc(C(F)(F)F)cc1)c1ccccc1 (stereo not drawn) [fluoxetine] | 1 (active)
42 | Cn1cc(C2=C(c3ccc(Cl)cc3Cl)C(=O)NC2=O)c2ccccc21 | 1 (active)
43 | CC(C)COCC(CN(Cc1ccccc1)c1ccccc1)N1CCCC1 (stereo not drawn) [bepridil] | 1 (active)
44 | COc1cc(OC)c2cc(-c3ccncc3)cnc2c1 [DMPQ dihydrochloride] | 1 (active)
45 | O=C(NOCC1CC1)c1ccc(F)c(F)c1Nc1ccc(I)cc1Cl | 1 (active)
46 | Cn1cc(CCn2cnc(-c3cnn(C)c3)c2-c2ccc(C#N)cc2)cn1 | 0
47 | COc1ccc(CCNCc2ccc(OCc3ccc(Cl)nc3)c(OC)c2)cc1OC [SBE 13 hydrochloride] | 1 (active)
48 | O=C(O)Cc1cccc(OCCCN(Cc2cccc(C(F)(F)F)c2Cl)CC(c2ccccc2)c2ccccc2)c1 [GW 3965 hydrochloride] | 0
49 | N#C/C(=C(/N)Sc1ccc(N)cc1)c1ccccc1C(F)(F)F | 1 (active)
50 | CCOP(=O)(OCC)C(=Cc1cc(C(C)(C)C)c(O)c(C(C)(C)C)c1)P(=O)(OCC)OCC | 0
51 | O=C([C@H](Cc1cccc(C(F)(F)F)c1)NS(=O)(=O)c1cc(F)c2c(c1)CCNC2)N1CCCC1 [(S)-PFI 2 hydrochloride] | 0
52 | Cc1noc(C)c1Cn1cc(C#N)c2cc(Oc3ccc(NC(=O)[C@@H]4CCCN4)cc3)ccc21 | 1 (active)
53 | CCCS(=O)(=O)Nc1ccc(F)c(C(=O)c2c[nH]c3ncc(Cl)cc23)c1F | 1 (active)
54 | COc1c(C=O)c(O)cc2c1C(=O)c1ccccc1C2=O [Damnacanthal] | 1 (active)
55 | COc1ccc(CNC(=O)Nc2ncc([N+](=O)[O-])s2)cc1 | 1 (active)
56 | CC(C)(C)c1ccc2cc(C#N)c(C#N)cc2c1 | 0
57 | C[C@H]1Oc2cc(cnc2N)-c2c(nn(C)c2C#N)CN(C)C(=O)c2ccc(F)cc21 | 1 (active)
58 | CC(C)OC(=O)c1cc2c(OCC(O)CNC(C)(C)C)cccc2[nH]1 (stereo not drawn) | 1 (active)
59 | COc1ccccc1OCCNCC(O)COc1cccc2[nH]c3ccccc3c12 (stereo not drawn) [Carvedilol] | 1 (active)

Row | Structure (SMILES) | phenotypically active
60 | CCCCOc1cc(C(=O)NCCN(CC)CC)c2ccccc2n1 [cinchocaine] | 1 (active)
61 | O=S(=O)(c1cccc2cnccc12)N1CCCNCC1 [fasudil] | 1 (active)
62 | Clc1ccccc1C(c1ccccc1)(c1ccccc1)n1ccnc1 [Clotrimazole] | 1 (active)
63 | CSc1ccc2c(c1)N(CCC1CCCCN1C)c1ccccc1S2 (stereo not drawn) [thioridazine] | 1 (active)
64 | CCCNCC(O)COc1ccccc1C(=O)CCc1ccccc1 (stereo not drawn) [propafenone] | 1 (active)
65 | O=C(O)[C@@H]1[C@H]2C[C@H]3c4[nH]c5ccccc5c4CCN3C[C@@H]2CC[C@@H]1O [Yohimbinic acid monohydrate] | 1 (active)
66 | COc1cc(N2CCC(N)CC2)ccc1Nc1ncc(Cl)c(-c2c[nH]c3ccccc23)n1 | 1 (active)
67 | COc1cc2ncnc(Nc3ccc(Cl)cc3F)c2cc1OC | 1 (active)
68 | Cc1noc(C)c1-c1ccc2c(c1)nc(CCc1ccc(OCCCN(C)C)cc1)n2CCN1CCOCC1 | 1 (active)
69 | Cc1ccc(NC(=O)c2cccc(N(C)C)c2)cc1NC(=O)c1ccc(O)cc1 | 1 (active)
70 | Cc1cc(Nc2ccc(NC(=O)c3ccc(Nc4ccnc5ccccc45)cc3)cc2)nc(N)n1 | 1 (active)
71 | Cc1ccc(NC2=CC(=O)c3sc(C)nc3C2=O)cc1 [Ryuvidine] | 1 (active)
72 | C[C@]1(O)C[C@@H](c2nc(-c3ccc4ccc(-c5ccccc5)nc4c3)c3c(N)nccn32)C1 [linsitinib] | 1 (active)
73 | COc1cc2c(cc1OCCCN1CCCC1)N=C(N)C21CCC1 | 0
74 | O=C(O)C[C@H](O)C[C@H](O)/C=C/c1c(C2CC2)nc2ccccc2c1-c1ccc(F)cc1 [Pitavastatin calcium] | 1 (active)
75 | CC#CC(=O)N1CCC[C@H]1c1nc(-c2ccc(C(=O)Nc3ccccn3)cc2)c2c(N)nccn12 [acalabrutinib] | 0
76 | NC(=O)c1cccc(-c2cc(Nc3ccc(OC(F)(F)F)cc3)ncn2)c1 | 1 (active)
77 | CN1[C@@H]2CC[C@H]1C[C@@H](OC(c1ccccc1)c1ccccc1)C2 [benztropine] | 1 (active)
78 | NS(=O)(=O)c1nn2cc(-c3ccccc3)nc2s1 | 1 (active)
